# About 410 targets per protein were measured; listed, in parts, are those with the strongest signals and a random draw of the rest.
# Key:
# Assay in all cases: glycan array binding signal (z-score within array); higher = stronger binding
# Conditions in all cases: glycan notation: IUPAC condensed, linker removed
# [1] = biological target: Fuc(a1-2)Gal(b1-3)GalNAc(a1-3)[Fuc(a1-2)]Gal(b1-4)Glc
# Method in brief: (§1)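 The Consortium for Functional Glycomics database supplied 3228 glycan arrays, of which those lacking an available protein sequence were dropped. The binding signal, a within-array Z-score, was averaged across arrays of the same protein sequence and across linkers. Negative scores can be read as non-binding.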
# [2] = biological target: Fuc(a1-2)Gal(b1-3)[Fuc(a1-4)]GlcNAc(b1-2)Man(a1-3)[Fuc(a1-2)Gal(b1-3)[Fuc(a1-4)]GlcNAc(b1-2)Man(a1-6)]Man(b1-4)GlcNAc(b1-4)[Fuc(a1-6)]GlcNAc(b1-4)[Fuc(a1-6)]GlcNAc
# Method in brief: as §1
# [3] = biological target: Fuc(a1-2)Gal(b1-4)Glc6S
# Method in brief: as §1
# [4] = biological target: Fuc(a1-2)Gal(b1-4)GlcNAc(b1-3)GalNAc
# Method in brief: as §1
# [5] = biological target: Fuc(a1-2)Gal(b1-4)[Fuc(a1-3)]GlcNAc(b1-3)Gal(b1-4)[Fuc(a1-3)]GlcNAc
# Method in brief: as §1
# [6] = biological target: Fuc(a1-2)[Gal(a1-3)]Gal(b1-3)GlcNAc(b1-3)GalNAc
# Method in brief: as §1
# [7] = biological target: Fuc(a1-2)[GalNAc(a1-3)]Gal(b1-4)GlcNAc(b1-2)Man(a1-3)[Fuc(a1-2)[GalNAc(a1-3)]Gal(b1-4)GlcNAc(b1-2)Man(a1-6)]Man(b1-4)GlcNAc(b1-4)GlcNAc
# Method in brief: as §1
# [8] = biological target: Fuc(a1-3)[Gal(b1-4)]GlcNAc(b1-6)[Gal(b1-3)GlcNAc(b1-3)]Gal(b1-4)Glc
# Method in brief: as §1
# [9] = biological target: Fuc(a1-4)GlcNAc
# Method in brief: as §1
# [10] = biological target: Gal(a1-3)Gal(b1-3)GlcNAc
# Method in brief: as §1
# [11] = biological target: Gal(a1-4)Gal(b1-4)GlcNAc(b1-2)Man(a1-3)[Gal(a1-4)Gal(b1-4)GlcNAc(b1-2)Man(a1-6)]Man(b1-4)GlcNAc(b1-4)GlcNAc
# Method in brief: as §1
# [12] = biological target: Gal(b1-3)GalNAc(a1-3)[Fuc(a1-2)]Gal(b1-4)Glc
# Method in brief: as §1
# [13] = biological target: Gal(b1-3)GlcNAc(b1-2)Man
# Method in brief: as §1
# [14] = biological target: Gal(b1-3)[GlcNAc(b1-6)]GalNAc
# Method in brief: as §1
# [15] = biological target: Gal(b1-3)[Neu5Ac(a2-6)]GlcNAc(b1-4)Gal(b1-4)Glc
# Method in brief: as §1
# [16] = biological target: Gal(b1-4)GalNAc(b1-3)[Fuc(a1-2)]Gal(b1-4)GlcNAc
# Method in brief: as §1
# [17] = biological target: Gal(b1-4)GlcNAc(b1-2)Man
# Method in brief: as §1
# [18] = biological target: Gal(b1-4)GlcNAc(b1-2)Man(a1-6)Man(b1-4)GlcNAc(b1-4)GlcNAc
# Method in brief: as §1
# [19] = biological target: Gal(b1-4)GlcNAc(b1-2)[Gal(b1-4)GlcNAc(b1-6)]Man(a1-6)[GlcNAc(b1-4)][Gal(b1-4)GlcNAc(b1-2)Man(a1-3)]Man(b1-4)GlcNAc(b1-4)GlcNAc
# Method in brief: as §1
# [20] = biological target: Gal(b1-4)GlcNAc(b1-3)Gal(b1-4)Glc
# Method in brief: as §1
# [21] = biological target: Gal(b1-4)GlcNAc(b1-3)Gal(b1-4)GlcNAc
# Method in brief: as §1
# [22] = biological target: Gal(b1-4)GlcNAc(b1-3)Gal(b1-4)GlcNAc(b1-3)Gal(b1-4)GlcNAc
# Method in brief: as §1
# [23] = biological target: Gal(b1-4)GlcNAc(b1-3)Gal(b1-4)GlcNAc(b1-3)Gal(b1-4)GlcNAc(b1-2)Man(a1-3)[Gal(b1-4)GlcNAc(b1-3)Gal(b1-4)GlcNAc(b1-3)Gal(b1-4)GlcNAc(b1-2)Man(a1-6)]Man(b1-4)GlcNAc(b1-4)GlcNAc
# Method in brief: as §1
# [24] = biological target: Gal(b1-4)GlcNAc(b1-3)Gal(b1-4)GlcNAc(b1-3)Gal(b1-4)GlcNAc(b1-2)Man(a1-3)[Gal(b1-4)GlcNAc(b1-3)Gal(b1-4)GlcNAc(b1-3)Gal(b1-4)GlcNAc(b1-2)Man(a1-6)]Man(b1-4)GlcNAc(b1-4)[Fuc(a1-6)]GlcNAc
# Method in brief: as §1
# [25] = biological target: Gal(b1-4)GlcNAc(b1-3)Gal(b1-4)GlcNAc(b1-3)Gal(b1-4)GlcNAc(b1-2)[Gal(b1-4)GlcNAc(b1-3)Gal(b1-4)GlcNAc(b1-3)Gal(b1-4)GlcNAc(b1-6)]Man(a1-6)[Gal(b1-4)GlcNAc(b1-3)Gal(b1-4)GlcNAc(b1-3)Gal(b1-4)GlcNAc(b1-2)Man(a1-3)]Man(b1-4)GlcNAc(b1-4)[Fuc(a1-6)]GlcNAc
# Method in brief: as §1
# [26] = biological target: Gal(b1-4)GlcNAc(b1-3)Gal(b1-4)GlcNAc(b1-3)Gal(b1-4)GlcNAc(b1-3)Gal(b1-4)GlcNAc(b1-2)[Gal(b1-4)GlcNAc(b1-3)Gal(b1-4)GlcNAc(b1-3)Gal(b1-4)GlcNAc(b1-3)Gal(b1-4)GlcNAc(b1-6)]Man(a1-6)[Gal(b1-4)GlcNAc(b1-3)Gal(b1-4)GlcNAc(b1-3)Gal(b1-4)GlcNAc(b1-3)Gal(b1-4)GlcNAc(b1-2)Man(a1-3)]Man(b1-4)GlcNAc(b1-4)[Fuc(a1-6)]GlcNAc
# Method in brief: as §1
# [27] = biological target: Gal(b1-4)GlcNAc(b1-3)Gal(b1-4)GlcNAc(b1-3)Gal(b1-4)GlcNAc(b1-3)Gal(b1-4)GlcNAc(b1-3)Gal(b1-4)GlcNAc(b1-3)Gal(b1-4)GlcNAc(b1-2)Man(a1-3)[Gal(b1-4)GlcNAc(b1-3)Gal(b1-4)GlcNAc(b1-3)Gal(b1-4)GlcNAc(b1-3)Gal(b1-4)GlcNAc(b1-3)Gal(b1-4)GlcNAc(b1-3)Gal(b1-4)GlcNAc(b1-2)Man(a1-6)]Man(b1-4)GlcNAc(b1-4)GlcNAc
# Method in brief: as §1
# [28] = biological target: Gal(b1-4)GlcNAc(b1-3)Gal(b1-4)[Fuc(a1-3)]GlcNAc(b1-3)Gal(b1-4)[Fuc(a1-3)]GlcNAc
# Method in brief: as §1
# [29] = biological target: Gal(b1-6)Gal
# Method in brief: as §1
# [30] = biological target: Gal3S(b1-4)Glc
# Method in brief: as §1
binder,measurement,setting,value
B1567 (Bifidobacterium sp) (protein) MKFTTAKKAVALTGAVAMLVSVAACGSDSGKSSQPAQDSDVKEITVWAWEPSLTQVAKDFEKETGIKVDLKNVGTNTKEYTQLDNAIEAGSGAPDVAQVEYYAVPQYAIKGNLLDITDKTSGYKDFYTPGPWASVQFAGKVYGLPMDSGPMAFFYNKEVFDKAGVDAEQIKTWDQYYDAAKKIHALGDNYYITSDTGDAGFFDSMTWLAGAKPFQTSSDGSEVTVNLTEDKGVKTFTDFWQKLLDEGLLDTKTAGWSEDWFKGMVDGTIASLFTGAWMPANLANSAADGAGKWRVTQMPTADGSTTNSENGGSSLAVLASTKKADAAYQFIEYANHGAGVATRVAGGAFPADKASLEKDSFKNATTVKNADGQDVDYFGGQKYNEVLAQAAENVSSGYQFLPFEVKARTIFGDYFGKSYTGDQKLSDGVAAWQKALQDYGKDQGFTVK,glycan array binding signal (z-score),[1],-0.161
same,glycan array binding signal (z-score),[2],-0.08
same,glycan array binding signal (z-score),[3],-0.184
same,glycan array binding signal (z-score),[4],-0.127
same,glycan array binding signal (z-score),[5],-0.104
same,glycan array binding signal (z-score),[6],-0.097
same,glycan array binding signal (z-score),[7],0.019
same,glycan array binding signal (z-score),[8],-0.15
same,glycan array binding signal (z-score),[9],-0.077
same,glycan array binding signal (z-score),[10],-0.129
same,glycan array binding signal (z-score),[11],0.067
same,glycan array binding signal (z-score),[12],-0.013
same,glycan array binding signal (z-score),[13],0.008
same,glycan array binding signal (z-score),[14],-0.138
same,glycan array binding signal (z-score),[15],-0.133
same,glycan array binding signal (z-score),[16],-0.08
same,glycan array binding signal (z-score),[17],-0.12
same,glycan array binding signal (z-score),[18],-0.101
same,glycan array binding signal (z-score),[19],-0.145
same,glycan array binding signal (z-score),[20],14.9
same,glycan array binding signal (z-score),[21],0.588
same,glycan array binding signal (z-score),[22],1.4
same,glycan array binding signal (z-score),[23],0.282
same,glycan array binding signal (z-score),[24],0.333
same,glycan array binding signal (z-score),[25],0.271
same,glycan array binding signal (z-score),[26],0.348
same,glycan array binding signal (z-score),[27],1.66
same,glycan array binding signal (z-score),[28],1.8
same,glycan array binding signal (z-score),[29],11
same,glycan array binding signal (z-score),[30],-0.135

# — the supplement of paper PMC8728848
